# Unmarked numbers belong to inactive results. Records with an inconclusive call do not appear. A call without a number means that no potency is given here. Active and inactive are the calls of the source. Unless noted, the call rests on the fitted dose curve; in most records, active means well fitted curve in the direction sought with a large enough effect; inconclusive means small, poorly fitted or top-dose-only effect, or another doubt; inactive means no such curve, though single readings can be large; an effect the other way counts as inactive or inconclusive.
# Columns and labels:
# [1] = S16 Schwann cell viability assay (CellTiter-Glo assay) (AID 624031); further: nearly all actives have a fitted effect of over 70% in size; further: potency means the concentration at half of the fitted maximal effect
# Summary of the method: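 Native S16 rat Schwann cells, 500-750 cells/well in DMEM with 10% FBS, dosed with compound after overnight culture and incubated 24h at 37 degree Celsius/5% CO2. Viability by CellTiter-Glo luminescence; % activity normalized to no-cell wells and DMSO-treated cells.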
# [2] = S16 Schwann cell PMP22 intronic element firefly luciferase assay (AID 624032); further: nearly all actives have a fitted effect of over 30% in size; further: potency means the concentration at half of the fitted maximal effect
# Summary of the method: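 Rat S16 Schwann cells stably carrying firefly luciferase driven by a PMP22 intronic element, in 10% FBS, treated 24 h at 37 C. ONE-Glo luminescence normalized to PTC124 control and DMSO (0%); curves classed by r2, magnitude and activity.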
# [3] = S16 Schwann cell PMP22 intronic element beta-lactamase assay (AID 624044; calls by dose curve; further: nearly all actives have a fitted effect of over 15% in size; further: potency means the concentration at half of the fitted maximal effect); conditions: S16 rat Schwann cells, PMP22 element beta-lactamase FRET, 24 h; ratio activity, negative = inhibition: at 38.3 µM (top of the series)
# Summary of the method: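 Beta-lactamase reporter under a PMP22 intronic regulatory element in stable S16 rat Schwann cells; 24 h compound exposure. 460 nm blue signal normalized between DMSO (0%) and potassium clavulanate, with 535 nm FRET tracking viability; curves classed by r2 and response.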
# [4] = qHTS assay for small molecule agonists of the antioxidant response element (ARE) signaling pathway (AID 651741; active means well fitted activation curve with a large enough effect in the signal ratio; the % refers to the signal ratio)
# Summary of the method: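 HepG2 ARE-bla reporter cells, 2,000/well; 5 h settle at 37 C/5% CO2; compound pin transfer (23 nL, DMSO); 16 h at 37 C; LiveBLAzer B/G FRET substrate, 2 h RT; fluorescence intensity read.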
# [5] = qHTS assay for small molecule activators of the p53 signaling pathway (AID 651743; active means well fitted activation curve with a large enough effect in the signal ratio, not every such curve was filed as active; the % refers to the signal ratio); conditions: HCT-116 p53RE-bla, beta-lactamase FRET ratio, 16 h; activation: hits give high values
# Summary of the method: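 Reporter: beta-lactamase driven by p53 response elements, stably integrated in HCT-116 cells. Cells seeded at 4,000/well, 5 h preincubation, compound (DMSO) 16 h at 37 C; B/G FRET substrate 2 h RT; fluorescence intensity read.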
# [6] = target: Glutaminase kidney isoform, mitochondrial (Homo sapiens) (UniProt O94925); assay: qHTS for Inhibitors of Glutaminase (GLS): LOPAC Validation (AID 624146);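 further: glutamate product detected by oxidase and peroxidase coupled Amplex red fluorescence gain; nearly all actives have a fitted effect of over 60% in size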
# Summary of the method: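 Human kidney-isoform GLS in 45 mM KH2PO4 pH 8.2, 0.02% Tween-20, with compound, started with 1mM L-Glutamine (added stock). Glutamate oxidase/HRP/Amplex red coupled fluorescence read at start and after 30 min at RT.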
# [7] = qHTS of Trypanosoma Brucei Inhibitors: LOPAC Validation (AID 624147)
# Summary of the method: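 Luminescent Kinase-Glo Plus end-point after 45 min room-temperature reaction of T. brucei pyruvate kinase started with 130 uM ADP (final). Buffer TEA 50 mM pH 7.2 with KCl, MgCl2, BSA, Tween-20; titration-based qHTS with fitted concentration-effect curves.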
# [8] = target: Glucagon-like peptide 1 receptor (Homo sapiens) (UniProt P43220); assay: qHTS of GLP-1 Receptor Agonists: LOPAC Validation (AID 624148);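 further: higher luminescence signal means agonism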
# Summary of the method: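 HEK293 cells stably co-expressing GLP-1R and a cAMP-responsive luciferase reporter, plated 12 hours before compound, then incubated 4-6 hr at 37 deg C. Luminescence read 12 min after detection reagent.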
# [9] = qHTS of Nrf2 Activators: LOPAC Validation (AID 624149)
# Summary of the method: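 AREc32_Fluc cells, 1000/well, OPTI-MEM + 5% FBS, o/n 37 deg C 5% CO2; compound pin-transfer, 24 hr 37 deg C; Steady-Glo 30 min RT, luminescence read.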
# [10] = HTS Assay for Allosteric Antagonists of the Human D2 Dopamine Receptor: Hit Validation in HTRF (AID 624455)
# Summary of the method: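 HTRF read-out; cells stably expressing D1 receptor; hits scored for inhibition of D1-mediated response. Primary screen: calcium flux, force-coupled inducible Hek293 Trex D2 line, antagonism vs EC80 dopamine.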
# Sequence of Glucagon-like peptide 1 receptor (Homo sapiens) (P43220 whole entry, looked up): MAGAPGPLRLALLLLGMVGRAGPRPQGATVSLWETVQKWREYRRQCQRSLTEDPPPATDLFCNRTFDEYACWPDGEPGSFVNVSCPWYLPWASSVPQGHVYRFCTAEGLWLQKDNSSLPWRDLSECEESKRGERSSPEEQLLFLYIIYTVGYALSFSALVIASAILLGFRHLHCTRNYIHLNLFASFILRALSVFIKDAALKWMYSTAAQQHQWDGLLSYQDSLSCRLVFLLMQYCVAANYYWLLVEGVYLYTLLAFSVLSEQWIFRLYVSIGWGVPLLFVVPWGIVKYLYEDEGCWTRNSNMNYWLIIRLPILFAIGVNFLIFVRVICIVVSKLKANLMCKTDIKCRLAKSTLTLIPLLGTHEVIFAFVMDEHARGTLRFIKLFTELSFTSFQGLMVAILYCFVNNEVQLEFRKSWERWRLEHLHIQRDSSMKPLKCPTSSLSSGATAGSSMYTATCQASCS
# Sequence of Glutaminase kidney isoform, mitochondrial (Homo sapiens) (O94925 whole entry, looked up, canonical isoform): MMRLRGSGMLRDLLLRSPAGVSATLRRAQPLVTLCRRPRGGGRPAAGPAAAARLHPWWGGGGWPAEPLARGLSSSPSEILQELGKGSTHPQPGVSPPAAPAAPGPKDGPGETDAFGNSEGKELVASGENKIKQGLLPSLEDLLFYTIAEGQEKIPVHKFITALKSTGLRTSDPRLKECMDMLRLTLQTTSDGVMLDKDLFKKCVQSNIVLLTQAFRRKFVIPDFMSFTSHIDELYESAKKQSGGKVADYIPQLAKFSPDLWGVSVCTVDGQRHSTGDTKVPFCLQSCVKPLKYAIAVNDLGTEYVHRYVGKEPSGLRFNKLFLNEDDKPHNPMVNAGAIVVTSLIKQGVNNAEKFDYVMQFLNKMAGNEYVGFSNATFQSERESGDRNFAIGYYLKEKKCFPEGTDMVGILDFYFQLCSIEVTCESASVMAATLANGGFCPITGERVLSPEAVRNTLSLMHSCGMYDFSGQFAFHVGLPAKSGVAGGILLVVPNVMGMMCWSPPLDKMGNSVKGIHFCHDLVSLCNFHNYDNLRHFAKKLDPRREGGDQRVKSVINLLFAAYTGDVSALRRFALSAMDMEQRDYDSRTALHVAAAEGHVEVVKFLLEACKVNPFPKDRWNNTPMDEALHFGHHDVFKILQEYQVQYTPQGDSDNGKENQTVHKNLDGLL
smiles,measurement,setting,value
CCCCN1CCCC1C(=O)Nc1c(C)cc(C)cc1C (stereo not given),Potency,[1],inactive
same,Potency,[2],inactive
Cc1c(C(N)=O)cc([N+](=O)[O-])cc1[N+](=O)[O-],Potency,[1],inactive
same,Potency,[2],inactive
NCCC(O)(P(=O)(O)O)P(=O)(O)O,Potency,[1],inactive
same,Potency,[2],inactive
CCCCCCCCCCCCCCCCCC(=O)OCC(O)CO (stereo not given),Potency,[1],inactive
same,Potency,[2],inactive
CCOc1ccc(Cc2nccc3cc(OCC)c(OCC)cc23)cc1OCC,Potency,[1],inactive
same,Potency,[2],2.45 µM (active)
CCCN1CCCC[C@H]1C(=O)Nc1c(C)cccc1C,Potency,[1],inactive
same,Potency,[2],inactive
same,Potency,[3],inactive
CCn1cc(C(=O)O)c(=O)c2cnc(N3CCCC3)nc21,Potency,[1],inactive
same,Potency,[2],inactive
Cc1cccn2c(=O)c(-c3nnn[nH]3)cnc12,Potency,[1],inactive
same,Potency,[2],inactive
C[C@H](O)C(=O)Nc1c(I)c(C(=O)NC(CO)CO)c(I)c(C(=O)NC(CO)CO)c1I,Potency,[1],inactive
same,Potency,[2],inactive
Nc1ccc(/C=C/c2ccc(N)cc2S(=O)(=O)O)c(S(=O)(=O)O)c1,Potency,[1],inactive
same,Potency,[2],inactive
OC(CCN1CCCCC1)(c1ccccc1)c1ccccc1,Potency,[1],inactive
same,Potency,[2],inactive
CC(C)(CO)[C@@H](O)C(=O)NCCCO,Potency,[1],inactive
same,Potency,[2],inactive
CCC(C(=O)OCCN(CC)CC)c1ccccc1 (stereo not given),Potency,[1],inactive
same,Potency,[2],inactive
C[C@H]1[C@H](NC(=O)/C(=N/OC(C)(C)C(=O)O)c2csc(N)n2)C(=O)N1S(=O)(=O)O (stereo in doubt),Potency,[1],inactive
same,Potency,[2],inactive
NC(CS)C(=O)O (stereo not given),Potency,[1],inactive
same,Potency,[2],inactive
same,Potency,[3],inactive
COc1cc2c(cc1OC)C(C(C(=O)N(CCc1ccc(OC)c(OC)c1OC)CCc1ccc(OC)c(OC)c1OC)c1ccccc1)=NCC2 (stereo not given),Potency,[1],inactive
same,Potency,[2],28.7 µM (active)
same,Potency,[3],inactive
CCC(=O)c1c(O)cc(O)cc1O,Potency,[1],inactive
same,Potency,[2],inactive
same,Potency,[3],inactive
CC(C)=CCC1C(=O)N(c2ccccc2)N(c2ccccc2)C1=O,Potency,[1],inactive
same,Potency,[2],inactive
same,Potency,[3],inactive
CC(C)(C(=O)c1cccnc1)c1cccnc1,Potency,[1],inactive
same,Potency,[2],inactive
same,Potency,[3],inactive
c1ccc(-c2ccc(C(c3ccccc3)n3ccnc3)cc2)cc1 (stereo not given),Potency,[1],inactive
same,Potency,[2],inactive
same,Potency,[3],inactive
Oc1ccc(Cl)cc1Sc1cc(Cl)ccc1O,Potency,[1],inactive
same,Potency,[2],inactive
same,Potency,[3],inactive
CN(C)CCCOc1nn(Cc2ccccc2)c2ccccc12,Potency,[1],inactive
same,Potency,[2],inactive
same,Potency,[3],inactive
C[C@@H]1CN(CCCn2c3ccccc3c3ccccc32)C[C@H](C)N1,Potency,[1],32.2 µM (active)
same,Potency,[2],36.1 µM (active)
same,Potency,[3],inactive
CC(C)(Oc1ccc(Cl)cc1)C(=O)O,Potency,[1],inactive
same,Potency,[2],inactive
same,Potency,[3],inactive
same,Potency,[4],inactive
same,activation,[5],0.845%
Cc1ncc(CSSCc2cnc(C)c(O)c2CO)c(CO)c1O,Potency,[1],inactive
same,Potency,[2],inactive
same,Potency,[3],inactive
C1CCc2nnnn2CC1,Potency,[1],inactive
same,Potency,[2],inactive
same,Potency,[3],inactive
same,Potency,[6],inactive
same,outcome,[7],inactive
same,outcome,[8],inactive
same,Potency,[9],inactive
O=C1CCC(c2ccc(-n3ccnc3)cc2)=NN1,Potency,[1],inactive
same,Potency,[2],inactive
same,Potency,[3],inactive
same,Potency,[6],inactive
same,outcome,[7],inactive
same,outcome,[8],inactive
same,Potency,[9],inactive
same,outcome,[10],inactive
CN=C(NC#N)NCCSCc1csc(N=C(N)N)n1,Potency,[1],inactive
same,Potency,[2],inactive
same,Potency,[3],inactive
COC(=O)[C@H]1[C@H]2C[C@H]3c4[nH]c5ccccc5c4CCN3C[C@H]2CC[C@@H]1O,Potency,[1],inactive
same,Potency,[2],inactive
same,Potency,[3],inactive
same,outcome,[7],inactive
same,outcome,[8],inactive
same,Potency,[9],inactive
same,outcome,[10],inactive
CCCCCCCCCCCCCCCC[N+](C)(C)CC,Potency,[1],32.2 µM (active)
same,Potency,[2],14.4 µM (active)
same,Potency,[3],22.4 µM (active)
Cc1cc(O)c(C(C)C)cc1Cl,Potency,[1],inactive
same,Potency,[2],inactive
same,Potency,[3],inactive
NCCCC[C@H](N[C@@H](CCc1ccccc1)C(=O)O)C(=O)N1CCC[C@H]1C(=O)O,Potency,[1],inactive
same,Potency,[2],inactive
same,Potency,[3],inactive
O=S1(=O)c2cccc3cccc(c23)N1CCCN1CCN(c2ccc(F)cc2)CC1,Potency,[1],inactive
same,Potency,[2],inactive
same,"ratio activity, negative = inhibition",[3],-2.31% (active)
CCCCC1=NC2(CCCC2)C(=O)N1Cc1ccc(-c2ccccc2-c2nn[nH]n2)cc1,Potency,[1],inactive
same,Potency,[2],inactive
same,Potency,[3],inactive
COc1ccc(/C=C/C(=O)c2ccc(OC)cc2OC)cc1,Potency,[1],inactive
same,Potency,[2],inactive
same,Potency,[3],inactive
CCCCCCCCCCCCCCCCOP(=O)([O-])OCC[N+](C)(C)C,Potency,[1],inactive
same,Potency,[2],inactive
same,Potency,[3],inactive

# — PubChem BioAssay (NCATS)
